Experimental findings from PubChem BioAssay AID504326 (The Scripps Research Institute Molecular Screening Center, 2011) are described below.

In all, about 340,000 compounds went through this assay and about 990 (0.29%) were called active. Shown is part of a subset that was picked to be rich in actives. Unmarked numbers belong to inactive results. Cut-off read from the data, not from the text of the source: active = activation above about 18%; inactive = the rest.

Sequence of Mu-type opioid receptor (Homo sapiens) + Delta-type opioid receptor (Homo sapiens) (P35372 whole entry, looked up): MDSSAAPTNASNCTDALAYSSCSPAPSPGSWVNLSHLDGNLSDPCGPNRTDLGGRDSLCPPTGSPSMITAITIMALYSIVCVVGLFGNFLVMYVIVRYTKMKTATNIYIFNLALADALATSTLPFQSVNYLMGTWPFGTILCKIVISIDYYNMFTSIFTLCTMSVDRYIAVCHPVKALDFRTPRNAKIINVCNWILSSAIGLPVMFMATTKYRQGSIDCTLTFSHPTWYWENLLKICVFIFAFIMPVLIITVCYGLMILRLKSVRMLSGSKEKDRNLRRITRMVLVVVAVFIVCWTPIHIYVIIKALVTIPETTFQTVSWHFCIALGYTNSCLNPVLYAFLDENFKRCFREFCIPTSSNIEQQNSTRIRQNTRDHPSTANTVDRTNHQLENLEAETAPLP
Sequence of Mu-type opioid receptor (Homo sapiens) + Delta-type opioid receptor (Homo sapiens) (P41143 whole entry, looked up): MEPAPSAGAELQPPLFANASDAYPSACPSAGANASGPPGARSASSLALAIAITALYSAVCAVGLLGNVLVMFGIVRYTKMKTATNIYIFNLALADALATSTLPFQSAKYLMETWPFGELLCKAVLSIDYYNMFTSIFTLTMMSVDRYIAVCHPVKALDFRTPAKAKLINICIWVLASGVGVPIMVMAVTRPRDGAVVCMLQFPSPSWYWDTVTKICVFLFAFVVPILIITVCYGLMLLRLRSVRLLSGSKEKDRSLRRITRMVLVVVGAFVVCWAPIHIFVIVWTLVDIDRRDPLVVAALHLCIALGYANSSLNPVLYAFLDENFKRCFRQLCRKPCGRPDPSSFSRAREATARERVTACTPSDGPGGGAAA

The experiment has as its target Mu-type opioid receptor (Homo sapiens) + Delta-type opioid receptor (Homo sapiens) (UniProt P35372+P41143). Description: inducers of mu-delta opioid receptor heterodimers – cell-based, luminescence, primary screen (AID 504326).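 Note: 0% = vehicle-treated cells and 100% = reference agonist.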 Particulars: cells, OPRM1-OPRD1 heterodimerization, at 9.3 µM, hits give high values.
For `COC1C(O)C(C)OC(OC2CCC3(C=O)C(CCC4C3CCC3(C)C(C5=CC(=O)OC5)CCC43O)C2)C1O` (stereo not given), the activation was 82.9% (active).
In the case of `CCCCC(=O)N/N=C/c1c(O)n(CC)c(=S)n(CC)c1=O`, the activation was 0.54%.
Then `O=C1NC(=O)C(CCOc2ccccc2)(CCc2ccccc2)C(=O)N1`, with -1.87%; and `CCOC(=O)C1(CCc2ccccc2)CCN(Cc2ccco2)CC1`, with 23.8% (active).
Then `CC1(C)C(c2ccccc2)=NC(c2cccnc2)=[N+]1[O-]`, with -4.09%; and `c1ccc2sc(C3CCCNC3)nc2c1` (stereo not given), with -2.28%; and `CCOP(=O)(OCC)C(NC(=O)NC)C(N)=O` (stereo not given), with -3.11%.
With `C[C@]12CC[C@H](O)C[C@H]1CC[C@@H]1C2CC[C@]2(C)[C@@H](C3=CC(=O)OC3)[C@@H](O)C[C@]12O` (stereo not given in full), the activation is 62.4% (active).
On to `C[C@]12CCC3C(CC[C@H]4C[C@@H](O)CC[C@]34C)C1CC[C@@H]2O` (stereo not given in full), for which the activation was -1.31%.
Then `C[C@]12CCC3C(CC[C@H]4C[C@@H](O)CC[C@]34C)C1C[C@@H](O)[C@H]2O` (stereo not given in full), with -2.9%; and `Cn1c(O)c(C=NCCCC(=O)O)c(=O)n(C)c1=O`, with -1.29%.
Regarding `CCOC(=O)C1(Cc2ccc(Cl)cc2)CCN(C(C)CCn2cccn2)CC1` (stereo not given), the activation was 0.28%.
Then `COc1ccc(C2NCc3ccc4c(c3-n3cccc32)OCO4)cc1OC` (stereo not given), with -3.63%; and `CC(=O)OC1C2(CC3N4C(=O)C5(CO)SSC4(CC31O)C(=O)N5C)OC(C)C(C)(C)C2=O` (stereo not given), with -23.2%.
In the case of `COc1cc2nc(N3CCN(C(=O)[C@@H]4CCCO4)CC3)nc(N)c2cc1OC`, the activation is -0.16%.
The value for `CCOC(=O)C1(c2ccccc2)CCN(CC(O)c2ccc(NC(C)=O)cc2)CC1` (stereo not given) was 3.27%; that for `CCC1(C)CC(CCNCc2ccc(N(C)C)cc2)(c2ccc(F)cc2)CCO1` (stereo not given) was 125% (active); that for `NC(=O)Cn1cc(C(=O)c2ccccc2F)c2ccccc21` was -3.05%.
The value for `c1cc2c(cc1C1OCC3C(c4ccc5c(c4)OCO5)OCC13)OCO2` (stereo not given) was 1.03%.
In the case of `COC(=O)C1=C(c2c(C)noc2C)C[C@@H]2CC[C@H]1N2C(=O)NCc1ccc2c(c1)OCO2`, the activation was -2.32%.
